# Bioassay records deposited in PubChem by National Center for Advancing Translational Sciences (NCATS).
# KDM5B inh: Primary screen for KDM5B Histone Demethylases FDH-coupled qHTS | Lysine-specific demethylase 5B (Homo sapiens), Q9UGL1 | KDM5B demethylase, FDH-coupled NADH fluorescence (FDH is formaldehyde dehydrogenase) | Potency, µM (highest dose often 57.7 µM), most hits filed as inhibitors | 2.6% of 220,000 active | AID 1347165, 2019; active means well fitted inhibition curve with a large enough effect; further: 0% is about no effect; nearly all actives have a fitted effect of over 70% in size
#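 Measured: NADH fluorescence change, 30 min, RT. System: KDM5BΔAP 200 nM final, H3K4me3 peptide, α-KG, Fe(II), ascorbate, NAD⁺ plus FDH, pH 7.5 HEPES. Compounds: titrated, 10 min pre-incubation with enzyme.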
# Active calls of the source: *; i = inactive. Only a selection was taken, and hits are over-represented in it overall. Potency means the concentration at half of the fitted maximal effect.
SMILES,KDM5B inh
CC(C)(C)c1ccccc1NC(=O)c1ccccc1F,i
CC1=C(C(=O)OC(C)(C)C)C(c2ccc(Cl)cc2)N2C(CC(=O)N3CCCC3)=CSC2=N1 (stereo not drawn),i
CC(C)CC(=O)Nc1nonc1-c1ccc(Br)cc1,i
Cc1cc(C)c(CNC(=O)c2cc(-c3ccccc3O)cc3c2OCCN3C)c(=O)[nH]1,35µM*
CCc1ccc(-c2ccc3nnc(SCC(=O)Nc4cccc(C(C)=O)c4)n3n2)cc1,i
CC(=O)N1CCn2cc(C(=O)Nc3ccc(Cl)cc3Cl)nc2C1,i
COc1cccc(N2CCN(C(=O)C3CCCN(c4cnc5nccnc5c4)C3)CC2)c1 (stereo not drawn),i
CC1(C(=O)NCc2cc3n(n2)CCCN(S(C)(=O)=O)C3)CCCCO1 (stereo not drawn),i
O=C(Nc1ccc(Cl)cc1)c1ccc(-n2cnc3ccccc3c2=O)cc1,i
O=c1[nH]c2cc3c(cc2c(=O)n1CCc1nc(-c2ccccc2)no1)OCO3,i
O=C(O)C(c1c[nH]c2ccc(Cl)cc12)N1CCN(Cc2ccccc2)CC1 (stereo not drawn),i
Cc1c(-c2cccc(Cl)c2)nc2ccccc2c1C(=O)NC1CCCC1,i
Cc1cccc(-c2ccccc2C=O)c1,i
Cc1cccc(NC(=O)CSc2nc(N3CCOCC3)c3c(c2C#N)CCCC3)c1,i
CC1(C)CN(C(=O)c2ccc(Oc3ccccc3)o2)CC1(C)O (stereo not drawn),i
O=C(COc1ccccc1)N1C[C@@H](F)[C@@H](OCc2nc3ncccc3[nH]2)C1,i
O=C(c1ccc2c(c1)OCO2)N1C[C@@H](CO)[C@H](c2ccccn2)C1,i
COc1ccc(S(=O)(=O)NCCNc2ncnc3c2c(C)nn3C)cc1,i
O=C(CC1C(=O)N(C2CCCCC2)c2nc3ccccc3n21)Nc1ccc(F)c(F)c1 (stereo not drawn),i
C[N+]1(CC(=O)OCCCC2CCCCC2)CCOCC1,i
COCCOC(=O)C1=C(C)N=C2SC=C(CC(=O)N3CCCC3)N2C1c1cccc(F)c1 (stereo not drawn),i
Cc1ccc(C)c(C(=O)Nc2ccc(-c3nc4ccc(C)cc4s3)cc2)c1,i
CC(C)Cc1ccc(C(=O)/C=C/c2ccc(C(=O)O)cc2)cc1,i
Cn1cnc2c1c(=O)n(Cc1ccccc1F)c(=O)n2C,i
Cc1nc2c(c(-c3ccc(Cl)cc3)n1)CN(C(=O)c1ccc(C(F)(F)F)cc1)CC2,i
SMILES,KDM5B inh
Cc1[nH]c2ccccc2c1C(=O)C(C)Sc1nnnn1C1CCCCC1 (stereo not drawn),i
Cn1cc2c3c(cccc31)CN(C(=O)C1CCC1)CC2,32µM*
Cn1cnc2c1c(=O)n(CCCSc1nnc(-c3cccc(Cl)c3)o1)c(=O)n2C,i
O=C(Cn1cccc1-c1nc(-c2ccccc2)no1)N1CCc2ccccc21,i
COc1ccccc1OCCSc1nnc(CNC(=O)c2ccco2)n1C,i
CC(=O)Nc1ccc(C2(C(=O)N3CCN(c4ccccn4)CC3)CCCCC2)cc1,28µM*
Cn1c(=O)c(-c2noc(C(=O)NCc3ccco3)n2)nn(-c2ccccc2)c1=O,i
O=C(NCc1cccnc1)c1cc(-c2ccncc2)nc2ccccc12,i
CC(C)c1nnc(NC(=O)C2CC(=O)N(c3n[nH]c4cccc(F)c34)C2)s1 (stereo not drawn),i
CNc1c(NC(=O)NCC2CCCO2)c(=O)oc2ccccc12 (stereo not drawn),i
Cc1ccc(F)cc1-c1nccc2c(=O)cc(N(C)C)oc12,40µM*
Cc1nnc(CN(C)c2ccc(-c3nc(-c4cccc(Cl)c4)no3)cn2)o1,28µM*
CC(C)(Oc1nn(Cc2cccc(Cl)c2)c2ccccc12)C(=O)NCCCn1ccnc1,i
COc1ccc(-c2cc(C(=O)NCc3cc(C)on3)c3c(c2)N(C)CCO3)cn1,35µM*
CNC(=O)[C@@H]1CN(S(=O)(=O)c2cccnc2)C[C@H]1C1CCN(C)CC1,i
CC(C)N1C(=O)C2(CCCC2)C1C(=O)N(C)Cc1cccnc1 (stereo not drawn),i
C=CCNC(=O)[C@@H]1Cc2cn(Cc3ccncc3)c3cccc(c23)[C@H](CC(C)C)N1,i
O=[S+]1([O-])NC2(CCN(CC3CCOCC3)CC2)COc2ccccc21,79µM*
CC(=O)c1cccc(NS(=O)(=O)c2ccc(C)cc2)c1,i
COc1ccc(CN2CC3(CCN(S(=O)(=O)Cc4ccccc4)CC3)C2=O)cc1,i
NC(=O)[C@@H]1CN(C(=O)CCc2ccccc2)C[C@H]1COc1ccccc1,i
CC(C)NC(=O)C[C@@H]1c2nc(NC(=O)c3c(F)cccc3F)sc2C[C@@H]2[C@](C)(CO)[C@H](O)CC[C@]21C,i
O=C1NCCCCCCN(Cc2ccccc2)[C@H]2CCC[C@@H]12,8.9µM*
O=C(N[C@H]1CO[C@H]2[C@@H]1OC[C@@H]2Nc1nccc(-c2ccc(-c3ccccc3)cc2)n1)c1ccc2c(c1)OCO2,i
COc1ccc(OC)c(CN2CCNc3cnc(Nc4ccccc4)cc3C2)c1,35µM*
SMILES,KDM5B inh
Cc1ccc(NC(=O)CCc2ccnc(N3CCCC3)c2)c(C)c1,32µM*
O=C1CCN(Cc2ccccc2)CCOCCN1,i
Cc1ccc(C2NC(=O)N(CC(=O)Nc3ccccc3C(C)C)C3=C2C(=O)OC3)cc1 (stereo not drawn),i
CN(C)c1ncc2c(n1)C(C)(C(=O)NCCOc1ccccc1)CCC2 (stereo not drawn),32µM*
COCCn1nnnc1C1CC2(CCOCC2)C(=O)N1Cc1cccc(F)c1 (stereo not drawn),i
CC(=O)N1Cc2ccccc2CC2(CCCN(CC3CCNC3)C2)C1 (stereo not drawn),25µM*
COc1cc(C#N)ccc1OC(C)c1ccccc1Cl (stereo not drawn),i
CNC(=O)Cn1nc(C2CCN(C(=O)c3ccc(F)cc3)CC2)c2c1CCOC2,i
Cc1nnc(-c2cc(-c3ccccc3Oc3ccccc3)ccn2)n1CCN1CCOCC1,i
O=C(Nc1ncc(-c2ccccc2)c2c1OCC2)C1CCOCC1,i
COc1ccccc1-c1cc(-c2cccnc2)c2cncn2c1,40µM*
Cc1ccc(Cn2ccnc2SCC(=O)NCc2ccc3c(c2)OCO3)cc1,i
CS(=O)(=O)c1ccc(CN2CCC[C@H]2c2nc(-c3ccnc(N4CCOCC4)c3)no2)cc1,25µM*
COc1ccc(NC(=O)CSc2nc3ccccc3n2CC(=O)N2CCCC(C)C2)cc1 (stereo not drawn),i
CC(C)N1CNC(=O)C12CCN(C(=O)c1ccc(Cl)cc1)CC2,i
O=S(=O)(Cc1ccccc1)Cc1cc(Cl)c2c(c1)OCO2,i
COCCOC1CCN(C(=O)Cc2c(C)noc2C)CC1,i
CN(CC1CCOCC1)C(=O)CCc1ccccc1,i
O=C1N(C2CCOCC2)CCCC12CCN(c1ccc(Cl)cn1)C2 (stereo not drawn),28µM*
COc1ccc([C@@H](NC(=O)c2cc3ncccn3n2)C2CC(O)C2)cn1 (stereo partly drawn),i
COCCNC(=O)c1cc(-c2ccccc2OC(F)(F)F)cc2ncn(C)c12,i
CCOC(=O)c1cc2c(=O)n3ccccc3nc2n(CC2CCCO2)c1=NC(=O)c1ccccc1OCC (stereo not drawn),i
Cc1ccc(-c2nc(C(=O)N3CCN(c4ccc(C)cc4)CC3)no2)cc1,i
Cc1nc(C23CC4CC(CC(C4)C2)C3)cs1,i
COc1cccc(Nc2ccc3c(n2)C(C)(C(=O)NCC2CC2)CN(C)C3)c1 (stereo not drawn),35µM*
